Laboratory results: PubChem BioAssay (NCI)
The panel holds about 83,000 compounds, 20% with a hit somewhere; the sample as a whole holds those more often.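 Single-dose data. Exposure time 48 hours. Values below 10 considered active.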 Calls of active or inactive are those of the source.

The compounds below were run on HL-60(TB) leukemia (assay: NCI-60 one-dose screen, 48 h (100 = growth as untreated, 0 = no growth, -100 = all killed)). Details: 10 µM unless noted.

Row | Compound | growth
1 | COC(=O)c1c(C(=O)OC)c2c3ccccc3c3ccccc3n2c1C(=O)C(C)(C)C | 72.5% (inactive)
2 | CCCn1c(O)c(N=Nc2nc(-c3cc4ccccc4oc3=O)cs2)c2cc(Br)ccc21 | 99.3% (inactive)
3 | Nc1nc(-c2ccccc2)c(N=Nc2ccc([N+](=O)[O-])cc2Cl)s1 | 98.1% (inactive)
4 | Cc1ccc(NCC(=O)Cn2cc(COc3ccc(C=Nc4cnc5ccccc5c4)cc3)nn2)cc1 | 101% (inactive)
5 | Cc1cccc(Nc2nc3ccccc3nc2/C=C/c2ccc(F)cc2)c1 | 97.3% (inactive)
6 | Cc1c(C(=O)NNC(=O)c2ccc(Cl)cc2)nnn1-c1ccc(Cl)cc1 | 100% (inactive)
7 | O=C(Cn1c(/C=C/c2ccc([N+](=O)[O-])cc2)nc2ccccc2c1=O)Nc1ccccc1 | 102% (inactive)
8 | Oc1ccc(Cl)c(Nc2nc(SCCN3CCOCC3)nc3c2cnn3CC(Cl)c2ccc(Br)cc2)c1 (stereo not given) | -36.2% (active)
9 | COc1ccc(N2N=C(c3ccc4c(c3)OCO4)CC2c2cccc(NC(=O)CCCNS(=O)(=O)c3ccc(F)cc3)c2)cc1 (stereo not given) | 55.7% (inactive)
10 | O=C(c1ccc(Cl)cc1)C1[C@H](c2ccc(Br)cc2)[C@@H](c2ccccc2)NC12C(=O)Nc1ccccc12 (stereo not given in full) | -32% (active)
11 | Nc1nc2c(F)c(F)c(F)c(F)c2s1 | 110% (inactive)
12 | COc1ccc(/C=C/c2n(Cc3ccc4ccccc4c3)c3ccccc3[n+]2Cc2ccc3ccccc3c2)cc1 | -5.59% (active)
13 | Cn1cc(NC(=O)c2cc(NC(=O)c3ccc(/C=C/c4ccccc4)cc3)cn2C)cc1C(=O)NCCCN1CCOCC1 | -37.6% (active)
14 | Brc1ccc(/C=C/c2n(Cc3ccc4ccccc4c3)c3ccccc3[n+]2Cc2ccc3ccccc3c2)cc1 | -48.7% (active)
15 | COc1cc2oc(-c3cccc(C(=O)Nc4ccc(Cl)cc4)c3)cc(=O)c2c(OCCNC(=O)[C@H](CO)NC(=O)OC(C)(C)C)c1OC | -32.5% (active)
16 | CCCCCCCCCCCCCCCCCC(=O)Nc1ccc(OC)cc1 | 90.3% (inactive)
17 | Cn1cc(-c2cc(N)n3nc(-c4c[nH]c5ccc(Br)cc45)cc3n2)c2cccnc21 | -49.9% (active)
18 | COc1cc2oc(-c3cccc(C(=O)Nc4ccc(Cl)cc4)c3)cc(=O)c2c(OCCNC(=O)CNC(=O)OC(C)(C)C)c1OC | 55.5% (inactive)
19 | CCOC(=O)C1=C(N)N(c2ccccc2)C2=C(C(=O)CC(C)(C)C2)C1c1ccccc1Cl (stereo not given) | -23% (active)
20 | COc1ccc2c(c1)N=c1c-2cc2c(O)[nH]c(=S)n2c1=O | -13.3% (active)

Row | Compound | growth
21 | Cc1ccc(-c2ccc(SCC(=O)Nc3ccc(Cl)c(C(F)(F)F)c3)nn2)cc1 | -22.3% (active)
22 | O=C(NO)c1ccc(-c2nc3ccc4[nH]ncc4c3c3c2CCCC3)cc1 | -18.7% (active)
23 | CS(=O)(=O)Nc1ccc(-c2ccc3c(c2)ncn3-c2ccc(NC(=O)Nc3ccc(Cl)c(C(F)(F)F)c3)cc2)cc1 | -42.4% (active)
24 | O=C(Nc1ccc(OCc2ccc(Cl)cc2)cc1)Nc1ccc(Cl)c(C(F)(F)F)c1 | 0.65% (active)
25 | O=c1[nH]c2ccccc2cc1CSc1ccc(Nc2nccc(-c3ccc(Cl)cc3)n2)cc1 | 74.8% (inactive)
26 | C/C(=N\N=C1/C(=O)Nc2ccccc21)c1ccc2c(c1)Nc1ccccc1S2 | 63.6% (inactive)
27 | COc1ccc(NC(=O)[C@H](CO)NC(=O)OC(C)(C)C)cc1C(=O)Nc1cccc(C2CC(=O)c3c(cc(OC)c(OC)c3OC)O2)c1 (stereo not given in full) | 58.1% (inactive)
28 | Brc1ccc(N/N=C/c2c[nH]c3ccc(Br)cc23)nc1 | -17.2% (active)
29 | CN(C)CCCNC(=O)c1cc(NC(=O)c2cc(NC(=O)c3ccc(/C=C/c4ccccc4)cc3)cn2C)cn1C | -37.7% (active)
30 | N#Cc1c(NC(=O)N2CCOCC2)n(-c2ccc(OC(F)(F)F)cc2)c2cc(F)ccc12 | 91.2% (inactive)
31 | COC(=O)c1cc(C(=O)CBr)n2c1ccc1c3ccccc3ccc12 | 49.3% (inactive)
32 | Cc1noc2c(Cc3ccccc3)nn(CC(=O)N/N=C/c3ccc(Cl)cc3)c(=O)c12 | 103% (inactive)
33 | COc1ccc(-c2cc(C(=O)Oc3ccc(C=O)cc3OC)nn2-c2ccc(S(C)(=O)=O)cc2)cc1 | 86.5% (inactive)
34 | Cc1cc(C)cc(Oc2cccc(-c3c(C)nnn3C3CCN(CCN(C)C)CC3)n2)c1 | -37% (active)
35 | CN1CCc2c(sc3ncnc(N/N=C/c4ccc(Cl)cc4Cl)c23)C1 | -49.9% (active)
36 | CCCS(=O)(=O)N1CCCC(C(=O)Nc2nc3ccc(NC(=O)c4ccc(F)c(OC)c4F)cc3s2)C1 (stereo not given) | 27.3% (inactive)
37 | Cc1ccc(CSc2nc(-c3ccc(F)cc3)c(C#N)c(=O)[nH]2)cc1 | 56.6% (inactive)
38 | N#C/C(=C/c1ccc(Cl)cc1)c1nnc(NC(=O)c2ccc(-n3c(=O)[nH]c4ccccc4c3=O)cc2)s1 | 98.2% (inactive)
39 | CCN1C(=O)N(CC)C2NNC(Sc3c(C(=O)O)c4ccccc4n(CCC(C)C)c3=O)=NC21 (stereo not given) | -48.1% (active)
40 | O=C(c1ccc(Cl)cc1)C1[C@H](c2ccccc2Br)[C@@H](c2ccccc2)NC12C(=O)Nc1ccc(Br)cc12 (stereo not given in full) | -6.61% (active)
